Results taken from PubChem BioAssay (EPA / NIEHS).
Several values for one entry are separate records, joined by “and”; a condition that tells them apart may be missing. Equal values may be shown once. Results filed as inconclusive are left out. The source holds several records for some structures; these can differ, active in one and inactive in another. Activity calls are given as the source filed them. How the source made its calls, unless noted: active means hit-call score of the fitted dose curve at least 0.9, where 1 is the maximum; inactive means score below 0.9.

Key:
[1] = CCTE_Mundy_HCI_Cortical_Synap_Neur_Matur_NeuriteCount: CCTE's Synaptogenesis and Neurite Maturation Assay in rat cortical cells for Neurite Count, Mundy Lab (AID 2284222)
Outline: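 Rat cortical neurons, 96-well; AraC DIV 5; chemical + media change DIV 7; end DIV 12. Fix PFA/Hoechst, anti-MAP2 + anti-synaptophysin IF. HCI neurite count vs DMSO baseline.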

[2] = CCTE_Mundy_HCI_Cortical_Synap_Neur_Matur_CellBodySpotCount: CCTE's Synaptogenesis and Neurite Maturation Assay in rat cortical cells for Cell Body Spot Count, Mundy Lab (AID 2284223)
Outline: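 Read-out: cell body-associated synaptophysin puncta per neuron, imaged after MAP2, synaptophysin and Hoechst staining. Rat cortical cells, AraC DIV 5, chemical dosing DIV 7, fixation DIV 12. Activity fitted in positive direction relative to DMSO baseline.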

[3] = BSK_BT_PBMCCytotoxicity: PBMC Cytotoxicity Assessment in the BioMAP Diversity Plus: BT Assay (AID 2284225); conditions: primary human B cells with PBMC;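 further: PBMC viability measured by Alamar Blue dye reduction fluorescence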
Outline: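 PBMC (75,000/well) pretreated with compound 1 h, then activated with SEB and TSST-1 (20 ng/mL each final), incubated 90 h; Alamar Blue added 6 h, fluorescence read at 546/580 nm. Fitted relative to DMSO.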

[4] = read-out: Secreted IgG (sIgG), gene 3500; test: BSK_BT_sIgG: BioMAP Diversity Plus: BT Assay for Secreted IgG (sIgG) Biomarker Activity (AID 2284226); conditions: primary human B cells with PBMC
Outline: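 Human B cell plus PBMC co-culture; secreted IgG measured by ELISA 24 h after chemical dosing. Response fitted in positive direction relative to DMSO baseline.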

[5] = BSK_BT_Bcell_Proliferation: Viability Assessment in the BioMAP Diversity Plus: BT Assay for B cell Proliferation (AID 2284227); conditions: primary human B cells with PBMC
Outline: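 Human B cell/PBMC co-culture; test chemical added; 72 h; TCA fix (10%), 0.1% SRB stain, A560 for total protein as a proliferation read-out; positive-direction fit vs DMSO baseline.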

[6] = read-out: Interleukin 6 (IL6), IL6 (gene 3569); test: BSK_BT_xIL6: BioMAP Diversity Plus: BT Assay for Interleukin 6 (IL6) Biomarker Activity (AID 2284228); conditions: primary human B cells with PBMC
Outline: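 Readout: secreted IL-6 via Luminex xMAP multiplex, 24 h post-dosing. System: primary human B cells co-cultured with PBMC. Signal change scored relative to DMSO vehicle, positive fitting direction.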

[7] = read-out: Interleukin 17A (IL17A), IL17A (gene 3605); test: BSK_BT_xIL17A: BioMAP Diversity Plus: BT Assay for Interleukin 17A (IL17A) Biomarker Activity (AID 2284229); conditions: primary human B cells with PBMC
Outline: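 Luminex xMAP readout of secreted IL-17A; human B cell + PBMC co-culture; 24 h post-dose; positive-direction fit vs DMSO negative control.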

[8] = read-out: Tumor necrosis factor (Homo sapiens) (UniProt P01375); test: BSK_BT_xTNFa: BioMAP Diversity Plus: BT Assay for Tumor necrosis factor alpha (TNF-alpha) Biomarker Activity (AID 2284230); conditions: primary human B cells with PBMC
Outline: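 Read-out: Luminex xMAP quantitation of secreted TNF-alpha from a B cell/PBMC co-culture 24 h after compound addition. Signal analysed relative to DMSO vehicle, positive fitting direction.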

[9] = read-out: Vascular cell adhesion molecule 1 (VCAM1), VCAM1 (gene 7412); test: BSK_MyoF_VCAM1: BioMAP Diversity Plus: MyoF Assay for Vascular cell adhesion molecule 1 (VCAM1) Biomarker Activity (AID 2284231); conditions: primary human lung fibroblasts
Outline: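 MyoF system, lung fibroblasts; 24 h post-dose; VCAM-1 by ELISA; gain-of-signal fit vs DMSO baseline.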

[10] = UKN4_HCS_LUHMES_cell_viability: Viability Assessment in the University of Konstanz (UKN) Leist Lab Neurite Outgrowth Assay in human LUHMES cells (UKN4) (AID 2284232)
Outline: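 LUHMES precursors differentiated 2 days, replated at 30000 cells/well without cAMP/GDNF, then compound-treated 24 h. Viability from Hoechst H-33342 and calcein-AM live staining (30 min) by high-content fluorescence imaging; bidirectional fit versus DMSO.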

[11] = CCTE_Mundy_HCI_Cortical_NOG_NeuronCount: CCTE's Neurite Outgrowth Assay in rat cortical cells for Neuron Count, Mundy Lab (AID 2284236; active means hit-call score of the fitted dose curve at least 0.9, where 1 is the maximum;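 further: neurons counted by imaging betaIII-tubulin and Hoechst stained cortical cells; cells exposed to compound for about 48 hours before fixation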)
Outline: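 Read-out: neuron number by high-content imaging of betaIII-tubulin (Alexa Fluor-488) and Hoechst-labelled rat primary cortical cells.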

[12] = CCTE_Mundy_HCI_Cortical_NOG_BPCount: CCTE's Neurite Outgrowth Assay in rat cortical cells for Branch Point Count, Mundy Lab (AID 2284237);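 on AC50: branch points counted about two days after chemical exposure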
Outline: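 Measured 50.33 h after dosing, this morphology endpoint uses rat primary cortical cultures labelled for betaIII-tubulin. Branch points are quantified by high-content imaging, with DMSO as negative control and baseline.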

[13] = read-out: Collagen I, COL1A1 (gene 1277); test: BSK_MyoF_CollagenI: BioMAP Diversity Plus: MyoF Assay for Collagen I Biomarker Activity (AID 2284238); conditions: primary human lung fibroblasts
Outline: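 ELISA readout of Collagen I after 24 h chemical treatment of primary human lung fibroblast cultures; gain of signal scored relative to DMSO vehicle baseline.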

[14] = read-out: Collagen III, COL3A1 (gene 1281); test: BSK_MyoF_CollagenIII: BioMAP Diversity Plus: MyoF Assay for Collagen III Biomarker Activity (AID 2284239); conditions: primary human lung fibroblasts
Outline: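 Lung fibroblast culture; 24 h compound exposure; collagen III by ELISA; gain-of-signal fit vs DMSO baseline.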

[15] = CCTE_Mundy_HCI_hNP1_CellTiter: CCTE's Cell Titer-Glo 2 Assay in human neuroprogenitor cells for Viability, Mundy Lab (AID 2284241; active means hit-call score of the fitted dose curve at least 0.9, where 1 is the maximum)
Outline: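 Measures ATP content in human neural progenitors derived from WA09 embryonic cells. Read-out at 26.5 hours after dosing, with DMSO serving as the negative control and baseline.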

[16] = CCTE_Mundy_HCI_hNP1_Pro_ResponderAvgInten: CCTE's Proliferation Assay in human neuroprogenitor cells, Mundy Lab (AID 2284224; active means hit-call score of the fitted dose curve at least 0.9, where 1 is the maximum;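 further: human neural progenitor cells hNP1 derived from WA09 embryonic stem cells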)
Outline: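 Human neuroprogenitors (hNP1, WA09 lineage) receive test chemical after 40 to 44 hours of attachment. A four-hour BrdU pulse begins twenty hours later, followed by fixation and high content imaging; signal is referenced to DMSO controls.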

Measured: AC50

Tumor necrosis factor (Homo sapiens), sequence (P01375 whole entry, looked up): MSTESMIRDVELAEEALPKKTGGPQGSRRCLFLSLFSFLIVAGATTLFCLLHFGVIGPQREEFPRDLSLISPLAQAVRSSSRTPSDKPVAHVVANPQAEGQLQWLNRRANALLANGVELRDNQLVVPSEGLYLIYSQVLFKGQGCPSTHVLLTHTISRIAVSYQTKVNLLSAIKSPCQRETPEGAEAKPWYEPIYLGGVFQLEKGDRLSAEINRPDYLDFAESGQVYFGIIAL

O=S(=O)(O)C(F)(F)C(F)(F)C(F)(F)C(F)(F)C(F)(F)C(F)(F)C(F)(F)C(F)(F)F
inactive: [1] | [2] | [3] | [4] | [5] | [6] | [7] | [8] | [9] | [11] | [12] | [13] | [14] | [15]
active: [3] 24 µM and 33.9 µM | [5] 19.5 µM | [10] 20.4 µM

CC1(C)C(C=C(Cl)Cl)C1C(=O)OC(C#N)c1ccc(F)c(Oc2ccccc2)c1 (centres undefined)
inactive: [1] | [2] | [16] | [11] | [12] | [15]
active: [1] 73.6 µM | [2] 87.1 µM | [11] 49.9 µM | [12] 63.1 µM

O=C(O)C(F)(F)C(F)(F)C(F)(F)C(F)(F)C(F)(F)C(F)(F)C(F)(F)F
active: [3] 30 µM | [5] 24 µM | [8] 5.95 µM | [10] 89.4 µM
inactive: [1] | [2] | [16] | [3] | [4] | [5] | [6] | [7] | [8] | [9] | [11] | [12] | [13] | [14]

O=C(O)COc1ccc(Cl)cc1Cl
inactive: [1] | [16] | [11] | [12] | [15]

ClC1C(Cl)C(Cl)C(Cl)C(Cl)C1Cl (centres undefined)
inactive: [3] | [5] | [6] | [7] | [8] | [10] | [13] | [14]
active: [4] 30.5 µM and 21.1 µM | [5] 33.6 µM | [8] 30.5 µM | [9] 16.3 µM and 261 nM | [13] 25.5 µM | [14] 30.3 µM
